Experimental data from paper PMC7862700, “An all-to-all approach to the identification of sequence-specific readers for epigenetic DNA modifications on cytosine”.

Assays:
Test in all cases: DAPPL (digital affinity profiling via proximity ligation, sequencing); 10 mM Tris-HCl pH 7.5, 50 mM NaCl, 1 mM DTT, 4% glycerol, room temperature, 30 min; GST-TFs on glutathione beads, 16-mer random dsDNA library, 0.1% formaldehyde crosslink after washing; high values mean tight binding
Details in all cases: protein: recombinant; tags: N-terminal GST; dsDNA, one strand shown
[1] = target: T1, ELK1 (Homo sapiens, UniProt P19419 1-428)
T1 sequence: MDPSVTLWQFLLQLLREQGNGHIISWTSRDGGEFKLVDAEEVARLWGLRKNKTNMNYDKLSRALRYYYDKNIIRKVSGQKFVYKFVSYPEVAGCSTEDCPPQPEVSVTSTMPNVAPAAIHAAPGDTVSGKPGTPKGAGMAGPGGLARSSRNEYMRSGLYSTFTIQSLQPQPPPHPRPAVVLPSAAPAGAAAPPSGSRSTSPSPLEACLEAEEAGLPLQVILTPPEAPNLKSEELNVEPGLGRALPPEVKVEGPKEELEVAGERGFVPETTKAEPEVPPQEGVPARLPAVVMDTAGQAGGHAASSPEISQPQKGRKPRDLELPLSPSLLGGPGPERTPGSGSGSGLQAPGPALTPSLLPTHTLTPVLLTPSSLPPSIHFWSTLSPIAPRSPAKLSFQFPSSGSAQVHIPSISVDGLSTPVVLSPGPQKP
In short: (§1)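 A tag-only sample was pooled with DNA-barcoded human transcription factors that had been expressed in yeast as GST fusions and captured on glutathione beads. The pools were incubated for 30 min at room temperature with 200 nmole of a random double-stranded 16-mer DNA library in Tris/NaCl/DTT/glycerol buffer, then washed, crosslinked with 0.1% formaldehyde, proximity-ligated (BsaI/T4 ligase, 1 h, 37 °C), PCR-amplified and sequenced on an Illumina NextSeq500. Binding signal is each hexamer's read frequency for a factor divided by its frequency for the tag-only sample.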

[2] = target: T2, GABPA (Homo sapiens, UniProt Q06546 1-454)
T2 sequence: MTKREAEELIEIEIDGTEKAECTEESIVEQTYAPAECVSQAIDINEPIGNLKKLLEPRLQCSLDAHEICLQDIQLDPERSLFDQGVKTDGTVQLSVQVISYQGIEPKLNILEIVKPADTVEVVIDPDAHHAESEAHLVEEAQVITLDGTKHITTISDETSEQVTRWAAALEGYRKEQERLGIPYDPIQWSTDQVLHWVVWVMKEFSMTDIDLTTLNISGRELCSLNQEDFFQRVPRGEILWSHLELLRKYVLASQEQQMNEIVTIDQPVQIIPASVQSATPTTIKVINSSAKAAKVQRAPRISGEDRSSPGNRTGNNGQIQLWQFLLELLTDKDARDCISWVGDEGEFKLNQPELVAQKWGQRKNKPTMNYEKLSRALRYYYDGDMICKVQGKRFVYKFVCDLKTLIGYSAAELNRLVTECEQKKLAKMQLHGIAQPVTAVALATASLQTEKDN
In short: as §1

[3] = target: ELF1 (Homo sapiens, UniProt P32519 1-619)
In short: as §1

[4] = target: T3, EHF (Homo sapiens, UniProt Q9NZC4 1-300)
T3 sequence: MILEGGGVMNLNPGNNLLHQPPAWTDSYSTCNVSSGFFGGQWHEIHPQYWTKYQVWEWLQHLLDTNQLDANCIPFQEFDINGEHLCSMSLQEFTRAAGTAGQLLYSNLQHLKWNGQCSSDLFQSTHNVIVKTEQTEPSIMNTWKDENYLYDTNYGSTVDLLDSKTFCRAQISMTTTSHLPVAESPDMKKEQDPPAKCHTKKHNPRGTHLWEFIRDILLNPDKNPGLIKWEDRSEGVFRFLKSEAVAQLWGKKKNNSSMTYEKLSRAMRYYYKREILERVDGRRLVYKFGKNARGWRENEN
In short: as §1

[5] = target: SPIB (Homo sapiens, UniProt Q01892 1-262)
In short: as §1

[6] = target: T4, FEV (Homo sapiens, UniProt Q99581 1-238)
T4 sequence: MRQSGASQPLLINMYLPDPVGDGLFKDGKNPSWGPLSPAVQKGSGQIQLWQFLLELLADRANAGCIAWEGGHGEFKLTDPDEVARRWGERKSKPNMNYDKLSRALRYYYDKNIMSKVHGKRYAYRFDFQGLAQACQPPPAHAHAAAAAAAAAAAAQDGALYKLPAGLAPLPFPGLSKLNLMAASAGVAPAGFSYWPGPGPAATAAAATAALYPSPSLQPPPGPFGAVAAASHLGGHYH
In short: as §1

[7] = target: ETV5 (Homo sapiens, UniProt P41161 1-510)
In short: as §1

[8] = target: ELF4 (Homo sapiens, UniProt Q99607 1-663)
In short: as §1

[9] = target: T5, ETV2 (Homo sapiens, UniProt O00321 1-342)
T5 sequence: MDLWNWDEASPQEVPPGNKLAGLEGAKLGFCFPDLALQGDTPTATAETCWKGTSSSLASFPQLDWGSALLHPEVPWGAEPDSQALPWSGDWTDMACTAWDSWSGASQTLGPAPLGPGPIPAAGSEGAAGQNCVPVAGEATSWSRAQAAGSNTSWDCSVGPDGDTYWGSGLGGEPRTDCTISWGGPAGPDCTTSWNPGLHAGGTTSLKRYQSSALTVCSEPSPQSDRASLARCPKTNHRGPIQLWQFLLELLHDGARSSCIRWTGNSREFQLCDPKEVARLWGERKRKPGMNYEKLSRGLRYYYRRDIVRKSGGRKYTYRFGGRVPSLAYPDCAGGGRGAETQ
In short: as §1

[10] = target: T6, ELF3 (Homo sapiens, UniProt P78545 1-371)
T6 sequence: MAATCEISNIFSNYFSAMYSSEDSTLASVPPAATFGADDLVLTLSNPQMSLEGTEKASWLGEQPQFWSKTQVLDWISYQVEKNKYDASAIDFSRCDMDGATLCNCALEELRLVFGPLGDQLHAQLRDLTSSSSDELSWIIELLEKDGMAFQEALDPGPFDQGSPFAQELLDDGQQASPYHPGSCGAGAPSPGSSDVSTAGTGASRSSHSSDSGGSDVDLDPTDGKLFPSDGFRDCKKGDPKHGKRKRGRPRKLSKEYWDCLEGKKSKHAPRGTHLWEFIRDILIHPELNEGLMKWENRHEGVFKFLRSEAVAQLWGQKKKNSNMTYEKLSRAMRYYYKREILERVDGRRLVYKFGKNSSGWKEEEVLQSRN
In short: as §1

[11] = target: ETV1 (Homo sapiens, UniProt P50549 1-477)
In short: as §1

[12] = target: T7, ERF (Homo sapiens, UniProt P50548 1-548)
T7 sequence: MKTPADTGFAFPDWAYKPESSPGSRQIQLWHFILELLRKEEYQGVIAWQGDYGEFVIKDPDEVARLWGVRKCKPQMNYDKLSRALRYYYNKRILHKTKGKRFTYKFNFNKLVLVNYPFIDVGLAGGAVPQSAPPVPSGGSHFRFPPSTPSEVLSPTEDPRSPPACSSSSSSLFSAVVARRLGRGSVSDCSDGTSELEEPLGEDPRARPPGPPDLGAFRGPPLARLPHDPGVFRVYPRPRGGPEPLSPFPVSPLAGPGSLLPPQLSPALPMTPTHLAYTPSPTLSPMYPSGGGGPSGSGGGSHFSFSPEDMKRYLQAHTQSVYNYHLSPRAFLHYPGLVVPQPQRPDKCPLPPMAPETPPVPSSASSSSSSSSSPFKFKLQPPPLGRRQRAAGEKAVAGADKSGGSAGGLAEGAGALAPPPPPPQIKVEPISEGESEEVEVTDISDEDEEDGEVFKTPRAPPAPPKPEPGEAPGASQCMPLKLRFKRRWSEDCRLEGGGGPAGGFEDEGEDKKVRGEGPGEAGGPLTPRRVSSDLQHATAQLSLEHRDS
In short: as §1

[13] = target: T8, ETS2 (Homo sapiens, UniProt P15036 1-469)
T8 sequence: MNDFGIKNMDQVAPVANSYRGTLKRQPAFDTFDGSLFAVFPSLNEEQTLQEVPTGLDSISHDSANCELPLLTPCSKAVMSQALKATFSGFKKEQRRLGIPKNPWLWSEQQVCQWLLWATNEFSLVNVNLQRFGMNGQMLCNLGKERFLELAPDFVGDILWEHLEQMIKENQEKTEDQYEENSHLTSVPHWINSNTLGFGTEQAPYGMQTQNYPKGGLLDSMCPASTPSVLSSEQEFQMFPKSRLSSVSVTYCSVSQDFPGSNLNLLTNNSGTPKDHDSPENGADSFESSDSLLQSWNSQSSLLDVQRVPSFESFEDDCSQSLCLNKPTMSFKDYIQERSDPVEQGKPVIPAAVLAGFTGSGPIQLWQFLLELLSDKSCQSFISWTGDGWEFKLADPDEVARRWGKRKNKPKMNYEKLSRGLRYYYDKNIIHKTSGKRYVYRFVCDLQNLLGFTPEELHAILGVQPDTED
In short: as §1

[14] = target: T9, SPDEF (Homo sapiens, UniProt O95238 1-335)
T9 sequence: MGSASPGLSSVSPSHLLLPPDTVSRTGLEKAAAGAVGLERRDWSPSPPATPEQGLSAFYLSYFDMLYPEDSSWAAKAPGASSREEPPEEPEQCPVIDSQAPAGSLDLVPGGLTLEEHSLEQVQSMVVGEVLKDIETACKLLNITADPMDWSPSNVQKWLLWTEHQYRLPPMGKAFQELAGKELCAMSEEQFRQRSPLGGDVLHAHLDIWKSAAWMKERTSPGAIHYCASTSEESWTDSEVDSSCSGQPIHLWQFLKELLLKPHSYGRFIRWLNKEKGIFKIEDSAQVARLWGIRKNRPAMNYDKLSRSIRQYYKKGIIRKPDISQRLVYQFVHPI
In short: as §1

[15] = target: T10, ETV3 (Homo sapiens, UniProt P41162-2 1-143)
T10 sequence: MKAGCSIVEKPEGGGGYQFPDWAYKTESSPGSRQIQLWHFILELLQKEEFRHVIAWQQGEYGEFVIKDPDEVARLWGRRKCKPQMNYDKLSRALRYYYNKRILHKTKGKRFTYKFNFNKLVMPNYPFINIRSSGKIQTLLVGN
In short: as §1

ETV5, sequence (P41161 whole entry): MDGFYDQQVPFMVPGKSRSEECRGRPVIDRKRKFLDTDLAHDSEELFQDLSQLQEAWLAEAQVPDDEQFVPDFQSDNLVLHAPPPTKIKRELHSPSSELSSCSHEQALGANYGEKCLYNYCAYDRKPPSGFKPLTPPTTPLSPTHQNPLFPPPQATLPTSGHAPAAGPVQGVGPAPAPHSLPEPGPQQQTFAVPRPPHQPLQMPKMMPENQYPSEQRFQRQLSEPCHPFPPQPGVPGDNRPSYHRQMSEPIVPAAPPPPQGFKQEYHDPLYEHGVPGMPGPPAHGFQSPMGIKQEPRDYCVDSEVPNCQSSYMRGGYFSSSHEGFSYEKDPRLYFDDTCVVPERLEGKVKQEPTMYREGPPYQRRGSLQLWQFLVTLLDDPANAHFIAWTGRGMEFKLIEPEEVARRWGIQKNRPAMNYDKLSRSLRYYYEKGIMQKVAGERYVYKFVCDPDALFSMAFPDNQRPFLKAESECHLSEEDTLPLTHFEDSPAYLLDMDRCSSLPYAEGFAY
ELF1, sequence (P32519 whole entry): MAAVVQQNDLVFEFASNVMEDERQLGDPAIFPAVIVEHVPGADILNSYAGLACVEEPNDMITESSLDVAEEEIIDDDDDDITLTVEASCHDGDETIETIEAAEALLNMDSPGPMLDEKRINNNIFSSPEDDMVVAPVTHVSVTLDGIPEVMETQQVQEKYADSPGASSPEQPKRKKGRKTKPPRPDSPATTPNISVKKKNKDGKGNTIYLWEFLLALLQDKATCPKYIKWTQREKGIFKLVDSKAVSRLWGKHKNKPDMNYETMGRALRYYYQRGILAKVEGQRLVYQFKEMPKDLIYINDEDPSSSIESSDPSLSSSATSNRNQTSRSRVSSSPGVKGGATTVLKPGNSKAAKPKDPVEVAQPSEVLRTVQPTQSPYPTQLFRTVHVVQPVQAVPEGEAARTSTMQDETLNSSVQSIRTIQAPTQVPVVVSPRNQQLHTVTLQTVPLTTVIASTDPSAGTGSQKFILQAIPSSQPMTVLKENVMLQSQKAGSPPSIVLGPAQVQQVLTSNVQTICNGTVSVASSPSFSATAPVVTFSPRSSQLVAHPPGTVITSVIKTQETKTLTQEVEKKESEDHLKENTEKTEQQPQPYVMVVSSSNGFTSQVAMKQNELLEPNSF
ELF4, sequence (Q99607 whole entry): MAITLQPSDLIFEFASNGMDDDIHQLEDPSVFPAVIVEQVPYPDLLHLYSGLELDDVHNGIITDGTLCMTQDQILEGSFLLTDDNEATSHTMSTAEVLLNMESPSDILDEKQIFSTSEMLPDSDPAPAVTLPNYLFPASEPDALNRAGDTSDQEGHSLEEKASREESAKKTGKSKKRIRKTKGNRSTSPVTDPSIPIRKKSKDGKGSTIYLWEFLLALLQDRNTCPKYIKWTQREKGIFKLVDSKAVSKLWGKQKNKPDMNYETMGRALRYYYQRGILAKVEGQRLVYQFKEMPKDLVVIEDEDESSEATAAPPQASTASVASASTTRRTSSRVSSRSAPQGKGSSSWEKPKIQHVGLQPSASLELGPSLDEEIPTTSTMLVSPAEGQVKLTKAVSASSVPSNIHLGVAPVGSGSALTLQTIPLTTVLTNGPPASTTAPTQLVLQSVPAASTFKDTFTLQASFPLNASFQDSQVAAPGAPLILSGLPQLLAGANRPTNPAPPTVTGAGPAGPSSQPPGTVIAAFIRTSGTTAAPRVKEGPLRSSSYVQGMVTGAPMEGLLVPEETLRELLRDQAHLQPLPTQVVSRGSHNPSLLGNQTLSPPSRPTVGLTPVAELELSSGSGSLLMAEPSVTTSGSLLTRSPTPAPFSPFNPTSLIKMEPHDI
SPIB, sequence (Q01892 whole entry): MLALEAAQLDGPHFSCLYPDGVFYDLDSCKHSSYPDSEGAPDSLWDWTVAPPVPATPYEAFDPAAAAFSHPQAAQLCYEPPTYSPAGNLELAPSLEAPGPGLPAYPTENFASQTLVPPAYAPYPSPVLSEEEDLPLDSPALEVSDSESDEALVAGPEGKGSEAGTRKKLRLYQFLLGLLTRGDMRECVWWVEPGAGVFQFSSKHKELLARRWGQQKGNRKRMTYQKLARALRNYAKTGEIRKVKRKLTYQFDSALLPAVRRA
ETV1, sequence (P50549 whole entry): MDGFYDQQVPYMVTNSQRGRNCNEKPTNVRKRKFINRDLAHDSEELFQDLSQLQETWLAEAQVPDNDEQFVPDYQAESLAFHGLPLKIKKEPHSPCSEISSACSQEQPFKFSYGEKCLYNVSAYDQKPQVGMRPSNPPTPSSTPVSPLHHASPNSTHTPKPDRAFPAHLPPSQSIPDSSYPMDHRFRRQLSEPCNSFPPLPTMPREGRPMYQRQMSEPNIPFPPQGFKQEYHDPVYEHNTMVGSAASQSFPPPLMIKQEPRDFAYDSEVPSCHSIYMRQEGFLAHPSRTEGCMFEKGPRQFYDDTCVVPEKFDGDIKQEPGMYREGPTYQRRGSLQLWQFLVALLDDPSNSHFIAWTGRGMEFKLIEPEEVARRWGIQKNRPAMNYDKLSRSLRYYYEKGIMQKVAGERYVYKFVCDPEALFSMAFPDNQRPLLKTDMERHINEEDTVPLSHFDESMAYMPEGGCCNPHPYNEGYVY

Question: Which results are given for ATAGCC?
Answer: binding signal [1]: 1.08 fold enrichment (6-mer frequency, TF over GST control); binding signal [2]: 1.11 fold enrichment (6-mer frequency, TF over GST control); binding signal [3]: 1.05 fold enrichment (6-mer frequency, TF over GST control); binding signal [4]: 1.1 fold enrichment (6-mer frequency, TF over GST control); binding signal [5]: 1.04 fold enrichment (6-mer frequency, TF over GST control); binding signal [6]: 1.1 fold enrichment (6-mer frequency, TF over GST control); binding signal [7]: 1.1 fold enrichment (6-mer frequency, TF over GST control); binding signal [8]: 1.1 fold enrichment (6-mer frequency, TF over GST control); binding signal [9]: 1 fold enrichment (6-mer frequency, TF over GST control); binding signal [10]: 1.15 fold enrichment (6-mer frequency, TF over GST control); binding signal [11]: 1.03 fold enrichment (6-mer frequency, TF over GST control); binding signal [12]: 1.1 fold enrichment (6-mer frequency, TF over GST control); binding signal [13]: 1.07 fold enrichment (6-mer frequency, TF over GST control); binding signal [14]: 1.08 fold enrichment (6-mer frequency, TF over GST control); binding signal [15]: 1.06 fold enrichment (6-mer frequency, TF over GST control)
